test system: Inhibin beta A chain (activin A); test: small molecules binding activin A – biochemical, small-molecule microarray, 635 nm fluorescence scan, primary screen (AID 1107); details: INHBA, higher = more signal;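 note: mouse activin A protein probed at 4.33 µg/mL on printed slides; score merges bound-protein fluorescence near 667 nm with spot signal-to-noise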

First: CC1CC/C=C\[C@H]2OC34C=CCN(CCN5CCOCC5)C(=O)[C@H]3N(CCCO)C(=O)[C@@H]4C2C(=O)O1 (some centres not stated)
Second: NC(=O)N1C(=O)C2C(C1=O)C1C=C(CCCO)C2C(C2CC2)N1Cc1sc2ccccc2c1Cl (configuration not stated)
The composite z-score of the first is higher: 1.39 for the first, 0.303 for the second.

Going from `COC(=O)C[C@H]1O[C@@]2(C[C@@H]1[Si](C)(C)C)C(=O)N(C)c1ccccc12` to `O=C1[C@H]2C=C(I)[C@H](C[C@@H]2c2ccccc2)[C@@]12CO2`, the composite z-score rises from -1.08 to 1.15.

Going from `O=C1C2C=CC(C(O)c3cccs3)N(Nc3ccc([N+](=O)[O-])cc3)C2C(=O)N1c1ccccc1` (configuration not stated) to `COc1ccc(C(O)C2C=CC3C(=O)NC(=O)C3N2Nc2ccc(Cl)cc2Cl)c2ccccc12` (configuration not stated), the composite z-score rises from 0.796 to 1.14.

First: Cc1ccc(S[C@]2(C(=O)NCc3ccccc3)CC(=O)N(Cc3ccccc3C(F)(F)F)[C@@H]2c2ccc(CO)cc2)cc1
Second: CCOC(=O)C1=CC[C@@H](c2ccccc2)N(S(=O)(=O)c2ccc(C)cc2)[C@H]1c1ccccc1I
The composite z-score of the first is lower: 0.242 for the first, 0.471 for the second.

Going from `C=CC[C@@]12N=C(c3ccc(OCCCO)cc3)O[C@@H]1c1ccccc1N(CCC)C2=O` to `COCCCNC(=O)[C@@]1(CCC(=O)OC(C)(C)C)COC(c2ccc(OCCCO)cc2)=N1`, the composite z-score falls from 1.19 to 0.64.

Compared with `C=CCC(OC(C)=O)[C@@H]1[C@@H](N(Cc2cccc3ccccc23)C(=O)c2ccc(-c3ccccc3)cc2)c2cc(OCCCO)ccc2N1C(=O)Cc1ccc2ccccc2c1` (some centres not stated), `O=C1O[C@H](c2ccccc2)[C@H](c2ccccc2)N2[C@H]1[C@@H](C(=O)O)[C@]1(C(=O)Nc3ccc(C#CCCO)cc31)[C@H]2c1ccc(OCCO)cc1` is higher in composite z-score: 0.45 for the first, 1.31 for the second.
